The full data set covers some 8,800 targets. This sample favours those with a hit. About 0.5% of all pairs of compound and target were hits.
Key:
Experiment in all cases: log2 fold change, soluble protein after heating vs DMSO (PISA); higher = thermal stabilisation; K562 lysate, 10 uM; active = over 0.2 and 3.5 SD of the protein, either way, in both replicates (recomputed)
[1] = compound: C=CC(=O)N1CCC[C@@H](n2nc(-c3ccc(Oc4ccccc4)cc3)c3c(N)ncnc32)C1 [ibrutinib]
In short: (§1)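 K562 pellets were dounce-homogenised in PBS pH 7.4 containing 1 mM MgCl2, and the crude extract, at 1 mg/mL protein, was exposed to 10 μM compound for 30 min. Aliquots were heated for 3 min across 48°C-58°C, pooled, brought to 0.5% NP-40 at 4°C and spun at 21,000xg for 90 min, with the supernatant taken as soluble protein. TMTpro 16plex LC-MS/MS with equalised channel sums quantified that protein. Values are log-two fold changes in thermal stability relative to solvent controls, taken from duplicates.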

[2] = compound: CC(=O)c1cnc2ccc(-c3cc(Cl)c(O)c(Cl)c3)nc2c1N[C@H]1CC[C@H](CN(C)C)CC1
In short: as §1

[3] = compound: CC(C)(C)Cn1c(N)nc2ccc(-c3[nH]c(C(C)(C)C)nc3-c3ccc(F)cc3)nc21 [ralimetinib]
In short: as §1

[4] = compound: CC(C)(O)CC(=O)NCCn1ccc2ncnc(Nc3ccc(Oc4cccc(C(F)(F)F)c4)c(Cl)c3)c21
In short: as §1

[5] = compound: CC(C)C1=C2N=C(C=C(N2N=C1)NCC3=CC=CC=C3)NCCCCCCN
In short: as §1

[6] = compound: CC1=C(C(CC(=O)N1)C2=CC=C(C=C2)C(F)(F)F)C(=O)NC3=C(C=C4C(=C3)C=NN4)F
In short: as §1

[7] = compound: CC1=C(C2=C(C=C1)C(=O)C3=CC=CC=C3N2CCCN)C
In short: as §1

[8] = compound: CC1=C(C=C(C=C1)NC(=O)C2=CC(=CC=C2)C(C)(C)C#N)NC3=CC4=C(C=C3)N=CN(C4=O)C
In short: as §1

[9] = compound: CC1=C(C=C(C=C1)NC(=O)C2=CC(=CC=C2)N(C)C)NC(=O)C3=CC=C(C=C3)O
In short: as §1

[10] = compound: CC1=CC=C(C=C1)SC2=C3C=C(SC3=CN=C2)C(=O)N
In short: as §1

Measured: log2 fold change

PANK4 (UniProt Q9NVE7)
Sequence of UniProt Q9NVE7 (Q9NVE7 whole entry, looked up): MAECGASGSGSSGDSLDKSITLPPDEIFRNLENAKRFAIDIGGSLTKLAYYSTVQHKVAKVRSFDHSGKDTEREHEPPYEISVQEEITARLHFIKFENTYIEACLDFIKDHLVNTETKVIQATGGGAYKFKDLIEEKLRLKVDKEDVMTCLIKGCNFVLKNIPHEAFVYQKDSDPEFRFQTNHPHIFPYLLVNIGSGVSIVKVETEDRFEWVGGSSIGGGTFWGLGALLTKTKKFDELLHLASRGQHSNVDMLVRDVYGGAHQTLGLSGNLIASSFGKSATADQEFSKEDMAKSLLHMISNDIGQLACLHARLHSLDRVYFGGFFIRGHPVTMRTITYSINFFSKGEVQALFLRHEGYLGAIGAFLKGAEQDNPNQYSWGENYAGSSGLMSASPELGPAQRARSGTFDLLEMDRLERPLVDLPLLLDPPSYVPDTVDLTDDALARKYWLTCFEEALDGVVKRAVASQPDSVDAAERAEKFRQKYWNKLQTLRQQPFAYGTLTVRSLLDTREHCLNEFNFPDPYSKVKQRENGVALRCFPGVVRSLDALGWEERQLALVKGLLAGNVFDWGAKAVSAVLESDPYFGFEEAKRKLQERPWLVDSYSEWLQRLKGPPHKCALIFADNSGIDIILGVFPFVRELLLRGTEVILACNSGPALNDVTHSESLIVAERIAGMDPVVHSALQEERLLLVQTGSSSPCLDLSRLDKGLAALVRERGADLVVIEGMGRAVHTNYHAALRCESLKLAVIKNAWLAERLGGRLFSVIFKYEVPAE
inactive: [1] 0.039 | [2] 0.001 | [3] 0.023 | [4] -0.008 | [5] 0.036 | [6] -0.01 | [7] -0.024 | [8] -0.001 | [9] -0.005 | [10] -0.005

PAK1 (UniProt Q13153)
Sequence of UniProt Q13153 (Q13153 whole entry, looked up): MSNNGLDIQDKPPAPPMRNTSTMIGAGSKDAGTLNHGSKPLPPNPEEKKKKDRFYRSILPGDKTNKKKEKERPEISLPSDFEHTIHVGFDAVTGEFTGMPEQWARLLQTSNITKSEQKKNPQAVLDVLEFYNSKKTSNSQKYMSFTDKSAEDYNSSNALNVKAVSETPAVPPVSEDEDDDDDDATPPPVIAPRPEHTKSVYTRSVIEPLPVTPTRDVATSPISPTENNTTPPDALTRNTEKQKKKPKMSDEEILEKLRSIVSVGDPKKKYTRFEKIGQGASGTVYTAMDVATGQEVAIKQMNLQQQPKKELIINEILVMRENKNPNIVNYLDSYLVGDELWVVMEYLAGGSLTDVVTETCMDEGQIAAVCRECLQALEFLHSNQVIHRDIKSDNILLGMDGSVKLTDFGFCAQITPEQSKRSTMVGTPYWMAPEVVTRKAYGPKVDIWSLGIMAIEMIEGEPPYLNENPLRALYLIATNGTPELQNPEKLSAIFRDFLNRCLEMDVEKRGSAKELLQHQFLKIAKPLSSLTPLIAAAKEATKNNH
inactive: [1] 0.067 | [2] -0.011 | [3] 0.001 | [4] 0.004 | [5] -0.108 | [6] -0.003 | [7] -0.018 | [8] 0.041 | [9] 0.008 | [10] 0.009

MYOM1 (UniProt P52179)
inactive: [1] -0.017 | [2] 0.016 | [3] 0.254 | [4] 0.026 | [5] -0.017 | [6] 0.011 | [7] -0.156 | [8] 0.052 | [9] -0.083 | [10] -0.025

NSUN2 (UniProt Q08J23)
Sequence of UniProt Q08J23 (Q08J23 whole entry, looked up): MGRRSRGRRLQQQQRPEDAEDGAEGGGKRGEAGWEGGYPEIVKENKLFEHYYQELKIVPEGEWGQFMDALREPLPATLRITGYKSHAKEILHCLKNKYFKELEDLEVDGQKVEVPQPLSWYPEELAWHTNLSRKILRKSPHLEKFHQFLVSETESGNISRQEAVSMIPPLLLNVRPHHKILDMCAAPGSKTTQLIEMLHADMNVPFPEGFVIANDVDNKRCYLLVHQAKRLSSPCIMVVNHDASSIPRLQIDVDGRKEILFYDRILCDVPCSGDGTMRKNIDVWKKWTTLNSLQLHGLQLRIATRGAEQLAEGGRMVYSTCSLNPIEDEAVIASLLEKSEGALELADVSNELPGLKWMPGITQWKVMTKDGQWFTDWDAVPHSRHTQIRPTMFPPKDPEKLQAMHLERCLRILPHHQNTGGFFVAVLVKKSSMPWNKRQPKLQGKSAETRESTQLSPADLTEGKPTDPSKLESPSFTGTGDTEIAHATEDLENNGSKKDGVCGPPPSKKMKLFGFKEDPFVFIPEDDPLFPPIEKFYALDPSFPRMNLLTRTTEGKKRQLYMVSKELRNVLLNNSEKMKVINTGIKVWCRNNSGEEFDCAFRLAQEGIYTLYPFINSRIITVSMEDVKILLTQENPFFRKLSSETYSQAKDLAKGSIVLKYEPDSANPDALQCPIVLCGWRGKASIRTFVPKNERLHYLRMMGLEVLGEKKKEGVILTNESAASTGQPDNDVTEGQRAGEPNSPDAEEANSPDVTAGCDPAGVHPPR
inactive: [1] 0.014 | [2] 0.011 | [3] 0.023 | [4] 0.015 | [5] 0.006 | [6] 0.008 | [7] 0.006 | [8] -0.035 | [9] 0.033 | [10] 0.017

PANK1 (UniProt Q8TE04)
Sequence of UniProt Q8TE04 (Q8TE04 whole entry, looked up): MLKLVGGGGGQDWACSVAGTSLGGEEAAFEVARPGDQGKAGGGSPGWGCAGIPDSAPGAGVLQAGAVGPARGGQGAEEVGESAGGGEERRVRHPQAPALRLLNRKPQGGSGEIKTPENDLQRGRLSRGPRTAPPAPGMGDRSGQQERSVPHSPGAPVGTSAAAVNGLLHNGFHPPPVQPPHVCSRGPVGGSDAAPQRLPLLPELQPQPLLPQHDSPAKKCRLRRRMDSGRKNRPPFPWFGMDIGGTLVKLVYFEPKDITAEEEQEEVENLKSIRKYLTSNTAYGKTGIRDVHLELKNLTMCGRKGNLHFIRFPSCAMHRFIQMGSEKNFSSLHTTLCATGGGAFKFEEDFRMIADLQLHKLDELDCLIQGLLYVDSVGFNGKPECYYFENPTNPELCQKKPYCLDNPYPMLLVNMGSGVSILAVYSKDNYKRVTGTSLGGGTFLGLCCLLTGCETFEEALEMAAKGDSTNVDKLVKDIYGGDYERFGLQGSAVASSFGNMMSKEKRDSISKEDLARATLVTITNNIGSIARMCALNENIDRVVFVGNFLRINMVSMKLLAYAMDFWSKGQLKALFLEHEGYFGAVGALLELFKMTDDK
inactive: [1] -0.031 | [2] -0.007 | [3] 0.04 | [4] -0.003 | [5] -0.079 | [6] 0.045 | [7] -0.068 | [8] -0.035 | [9] -0.025 | [10] 0.064

NOSIP (UniProt Q9Y314)
Sequence of UniProt Q9Y314 (Q9Y314 whole entry, looked up): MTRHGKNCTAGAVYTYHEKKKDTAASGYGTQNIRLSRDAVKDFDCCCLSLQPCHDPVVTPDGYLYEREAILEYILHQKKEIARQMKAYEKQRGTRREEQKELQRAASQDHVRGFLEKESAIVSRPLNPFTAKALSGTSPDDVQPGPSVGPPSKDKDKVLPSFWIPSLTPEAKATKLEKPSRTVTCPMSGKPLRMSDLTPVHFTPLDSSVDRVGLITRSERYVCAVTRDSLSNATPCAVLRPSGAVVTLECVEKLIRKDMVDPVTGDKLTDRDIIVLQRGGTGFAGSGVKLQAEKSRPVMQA
inactive: [1] 0.028 | [2] 0.037 | [3] 0 | [4] 0.009 | [5] -0.014 | [6] -0.009 | [7] 0 | [8] 0.047 | [9] 0.027 | [10] -0.009

NDUFA4 (UniProt O00483)
Sequence of UniProt O00483 (O00483 whole entry, looked up): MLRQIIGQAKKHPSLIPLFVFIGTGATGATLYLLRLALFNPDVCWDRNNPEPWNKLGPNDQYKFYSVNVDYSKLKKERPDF
inactive: [1] 0.007 | [2] 0.199 | [3] 0.022 | [4] 0.03 | [5] -0.068 | [6] -0.045 | [7] -0.036 | [8] -0.058 | [9] 0.009 | [10] -0.199

NELFCD (UniProt Q8IXH7)
Sequence of UniProt Q8IXH7 (Q8IXH7 whole entry, looked up): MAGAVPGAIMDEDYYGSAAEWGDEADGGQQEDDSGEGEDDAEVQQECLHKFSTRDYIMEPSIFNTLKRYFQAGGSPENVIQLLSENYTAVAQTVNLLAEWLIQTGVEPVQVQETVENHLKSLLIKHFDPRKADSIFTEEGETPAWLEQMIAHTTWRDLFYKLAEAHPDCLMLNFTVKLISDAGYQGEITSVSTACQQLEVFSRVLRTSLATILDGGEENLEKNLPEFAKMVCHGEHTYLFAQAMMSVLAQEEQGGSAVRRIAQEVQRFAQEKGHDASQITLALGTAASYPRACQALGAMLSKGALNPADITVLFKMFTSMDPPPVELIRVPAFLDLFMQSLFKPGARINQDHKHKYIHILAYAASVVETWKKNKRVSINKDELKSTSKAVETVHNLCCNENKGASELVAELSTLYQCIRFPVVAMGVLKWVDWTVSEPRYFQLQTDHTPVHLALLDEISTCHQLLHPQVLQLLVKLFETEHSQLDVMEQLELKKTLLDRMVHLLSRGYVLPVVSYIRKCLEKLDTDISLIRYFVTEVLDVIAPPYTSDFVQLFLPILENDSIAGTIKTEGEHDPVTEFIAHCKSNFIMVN
inactive: [1] 0.039 | [2] 0.013 | [3] 0.019 | [4] -0.043 | [5] 0.009 | [6] 0.007 | [7] 0.013 | [8] 0.011 | [9] 0.049 | [10] -0.02

PARD3 (UniProt Q8TEW0)
inactive: [1] 0.026 | [2] 0.134 | [3] -0.017 | [4] -0.011 | [5] 0.001 | [6] 0.011 | [7] 0.006 | [8] 0.116 | [9] 0.01 | [10] -0.068

NCK1 (UniProt P16333)
inactive: [1] 0.025 | [2] -0.029 | [3] 0.003 | [4] 0.01 | [5] -0.016 | [6] 0.028 | [7] 0.002 | [8] -0.005 | [9] 0.029 | [10] 0

MYD88 isoform 6 (UniProt Q99836)
Sequence of UniProt Q99836 (Q99836 whole entry, looked up): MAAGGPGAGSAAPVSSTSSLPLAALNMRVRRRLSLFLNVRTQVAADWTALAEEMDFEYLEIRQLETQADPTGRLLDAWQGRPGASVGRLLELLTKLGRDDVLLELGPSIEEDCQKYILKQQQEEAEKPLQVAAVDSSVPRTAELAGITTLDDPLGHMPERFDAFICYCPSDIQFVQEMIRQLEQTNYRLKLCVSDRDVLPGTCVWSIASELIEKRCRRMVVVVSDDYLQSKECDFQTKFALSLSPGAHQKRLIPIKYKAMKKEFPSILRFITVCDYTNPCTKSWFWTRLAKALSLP
inactive: [1] 0.044 | [2] 0.003 | [3] 0.022 | [4] 0.005 | [5] 0.024 | [6] 0.002 | [7] -0.028 | [8] -0.009 | [9] -0.024 | [10] -0.029

NCOR1 (UniProt O75376)
inactive: [1] 0.002 | [2] 0.015 | [3] 0.021 | [4] -0.033 | [5] 0.014 | [6] 0.026 | [7] -0.026 | [8] 0 | [9] -0.006 | [10] -0.005

NUB1 (UniProt Q9Y5A7)
Sequence of UniProt Q9Y5A7 (Q9Y5A7 whole entry, looked up): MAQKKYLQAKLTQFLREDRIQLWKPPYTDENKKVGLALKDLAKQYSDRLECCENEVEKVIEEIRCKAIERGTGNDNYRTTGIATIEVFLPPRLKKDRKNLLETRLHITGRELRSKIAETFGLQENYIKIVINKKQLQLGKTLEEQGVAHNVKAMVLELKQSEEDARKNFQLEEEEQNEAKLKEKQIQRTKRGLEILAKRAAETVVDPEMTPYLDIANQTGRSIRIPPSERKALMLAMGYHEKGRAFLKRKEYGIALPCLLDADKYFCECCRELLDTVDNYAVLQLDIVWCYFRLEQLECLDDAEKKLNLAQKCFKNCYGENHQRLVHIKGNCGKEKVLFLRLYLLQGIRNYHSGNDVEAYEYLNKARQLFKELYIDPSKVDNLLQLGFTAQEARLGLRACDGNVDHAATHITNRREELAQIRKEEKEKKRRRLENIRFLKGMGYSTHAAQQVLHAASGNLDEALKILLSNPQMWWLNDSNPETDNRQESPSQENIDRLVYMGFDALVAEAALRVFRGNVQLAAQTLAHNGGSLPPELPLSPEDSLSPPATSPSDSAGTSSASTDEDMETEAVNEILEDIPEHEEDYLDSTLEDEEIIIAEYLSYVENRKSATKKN
inactive: [1] -0.001 | [2] 0.022 | [3] -0.003 | [4] 0.018 | [5] -0.027 | [6] 0.014 | [7] -0.009 | [8] -0.028 | [9] 0.008 | [10] 0.02

OTC (UniProt P00480)
Sequence of UniProt P00480 (P00480 whole entry, looked up): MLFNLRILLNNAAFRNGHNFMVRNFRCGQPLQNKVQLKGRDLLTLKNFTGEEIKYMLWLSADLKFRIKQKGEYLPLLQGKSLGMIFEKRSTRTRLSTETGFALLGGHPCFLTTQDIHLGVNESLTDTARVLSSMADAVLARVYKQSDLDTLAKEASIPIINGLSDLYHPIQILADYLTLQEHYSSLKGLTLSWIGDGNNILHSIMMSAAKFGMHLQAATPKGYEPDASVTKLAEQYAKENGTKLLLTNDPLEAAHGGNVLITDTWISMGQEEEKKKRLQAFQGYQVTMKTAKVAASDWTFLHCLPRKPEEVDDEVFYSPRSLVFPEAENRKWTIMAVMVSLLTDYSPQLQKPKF
inactive: [1] -0.089 | [2] 0.001 | [3] 0.065 | [4] -0.18 | [5] 0.017 | [6] -0.055 | [7] 0.065 | [8] 0.156 | [9] -0.034 | [10] -0.004

PAN2 isoform 2 (UniProt Q504Q3)
inactive: [1] -0.141 | [2] 0.036 | [3] 0.022 | [4] -0.022 | [5] -0.025 | [6] 0.022 | [7] 0.015 | [8] 0.012 | [9] -0.038 | [10] 0.027

From the supplement of paper PMC10849652
